A number with no mark means an inactive call. For part of these data: Results with a measured potency or affinity are listed apart. Active and inactive are the calls of the source. Unless noted, no rule for the calls is given here.
Tests used:
[1] = antimalarial activity against Dd2 strain (AID 2302;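 active = growth inhibition above 50% at the single 2 µM test dose, taken to imply half-maximal potency below 2 µM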;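 also: 0% = DMSO untreated growth and 100% = chloroquine plus artemisinin killed control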); conditions: P. falciparum Dd2 in RBCs, LDH growth readout, 72 h; at 2 µM; stronger effect = higher value
[2] = human hepatoma cell viability loss – ATP luminescence, cytotoxicity control for P. falciparum antimalarial project, primary screen (AID 2303;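 active = inhibition above 50%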;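 also: 0% = DMSO wells and 100% = digitonin-killed cells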); conditions: HepG2 viability, 24-48 h, at 10 µM, stronger effect = higher value
[3] = target: L-lactate dehydrogenase (Plasmodium falciparum (isolate CDC / Honduras)) (UniProt Q27743); experiment: PfLDH activity inhibition – cell lysate, 3D7 strain, counter-screen for P. falciparum growth inhibition project (AID 2304);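 also: 0% = vehicle and 100% = reference inhibitor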; conditions: P. falciparum 3D7 crude extract, LDH APAD/NBT absorbance; at 2 µM; stronger effect = higher value
Chain of L-lactate dehydrogenase (Plasmodium falciparum (isolate CDC / Honduras)) (Q27743 whole entry, looked up): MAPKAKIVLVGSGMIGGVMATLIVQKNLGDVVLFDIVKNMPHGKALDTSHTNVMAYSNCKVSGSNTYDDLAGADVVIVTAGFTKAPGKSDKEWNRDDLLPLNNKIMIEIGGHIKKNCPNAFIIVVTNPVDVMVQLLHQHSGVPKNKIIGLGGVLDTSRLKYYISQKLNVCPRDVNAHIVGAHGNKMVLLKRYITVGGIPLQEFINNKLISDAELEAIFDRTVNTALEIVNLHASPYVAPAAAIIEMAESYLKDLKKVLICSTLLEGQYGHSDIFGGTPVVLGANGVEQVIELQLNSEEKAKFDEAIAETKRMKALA

[4] = inhibition of 3D7 malaria parasite growth – strain 3D7 (AID 2306);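 also: 0% = DMSO wells and 100% = chloroquine plus artemisinin control wells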; conditions: P. falciparum 3D7 erythrocytic growth, LDH absorbance, 72 h; at 2 µM; stronger effect = higher value
[5] = target: Calcium-dependent protein kinase 1 (Plasmodium falciparum (isolate 3D7)) (UniProt P62344); experiment: PfCDPK1 kinase inhibitors, biochemical, TCAMS library (AID 1159585; cut-off not given, nearly all actives have IC50 up to about 0.98 µM;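 also: inhibitors leave more ATP so luminescence rises with inhibition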); conditions: recombinant PfCDPK1, Kinase-Glo ATP depletion luminescence
Chain of Calcium-dependent protein kinase 1 (Plasmodium falciparum (isolate 3D7)) (P62344 whole entry, looked up): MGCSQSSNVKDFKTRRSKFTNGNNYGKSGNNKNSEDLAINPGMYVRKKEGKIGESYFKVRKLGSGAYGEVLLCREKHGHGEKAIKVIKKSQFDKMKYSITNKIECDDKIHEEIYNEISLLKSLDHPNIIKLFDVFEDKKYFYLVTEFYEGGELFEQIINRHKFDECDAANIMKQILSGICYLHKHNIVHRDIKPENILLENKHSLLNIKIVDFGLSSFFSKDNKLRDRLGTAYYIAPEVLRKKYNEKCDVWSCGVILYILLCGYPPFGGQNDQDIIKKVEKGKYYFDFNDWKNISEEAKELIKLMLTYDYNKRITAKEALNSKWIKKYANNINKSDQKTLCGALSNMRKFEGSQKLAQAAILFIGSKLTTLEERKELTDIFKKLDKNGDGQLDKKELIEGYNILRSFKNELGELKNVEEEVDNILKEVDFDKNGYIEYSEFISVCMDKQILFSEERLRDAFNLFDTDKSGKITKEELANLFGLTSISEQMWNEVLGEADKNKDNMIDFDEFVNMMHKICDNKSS

[6] = target: Plasmodium falciparum protein kinase 6 (PK6, PF3D7_1337100) (UniProt Q8IDW1); experiment: PfPK6 kinase inhibitors, biochemical, TCAMS library (AID 1159586); conditions: recombinant PfPK6, Kinase-Glo ATP depletion luminescence
Chain of Plasmodium falciparum protein kinase 6 (PK6, PF3D7_1337100) (Q8IDW1 1-305): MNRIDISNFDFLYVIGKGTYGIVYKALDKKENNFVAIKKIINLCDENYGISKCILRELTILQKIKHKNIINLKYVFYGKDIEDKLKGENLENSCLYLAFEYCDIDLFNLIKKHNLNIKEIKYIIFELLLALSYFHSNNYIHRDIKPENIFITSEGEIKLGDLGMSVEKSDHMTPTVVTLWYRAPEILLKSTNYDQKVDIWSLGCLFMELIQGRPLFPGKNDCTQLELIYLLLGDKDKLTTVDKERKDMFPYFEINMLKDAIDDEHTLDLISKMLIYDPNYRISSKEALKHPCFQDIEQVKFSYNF

[7] = target: Protein kinase 7 (PK7), Plasmodium falciparum 3D7 (PF3D7_0213400) (UniProt Q7YTF7); experiment: inhibition of Plasmodium PK7 catalytic activity – biochemical, TCAMS antimalarial set, Kinase-Glo luminescence (AID 1159587); conditions: recombinant PfPK7, Kinase-Glo ATP depletion luminescence
Chain of Protein kinase 7 (PK7), Plasmodium falciparum 3D7 (PF3D7_0213400) (Q7YTF7 1-343): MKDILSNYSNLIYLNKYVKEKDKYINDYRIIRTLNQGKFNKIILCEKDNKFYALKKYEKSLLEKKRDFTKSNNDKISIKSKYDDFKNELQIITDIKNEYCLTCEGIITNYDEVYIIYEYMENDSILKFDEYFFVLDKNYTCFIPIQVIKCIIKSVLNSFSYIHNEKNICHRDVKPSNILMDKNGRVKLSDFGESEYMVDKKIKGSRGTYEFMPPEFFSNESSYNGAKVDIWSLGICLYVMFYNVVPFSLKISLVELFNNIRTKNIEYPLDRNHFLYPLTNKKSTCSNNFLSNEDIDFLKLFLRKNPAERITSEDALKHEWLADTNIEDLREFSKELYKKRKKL

[8] = target: Calcium-dependent protein kinase 4 (Plasmodium falciparum (isolate 3D7)) (UniProt Q8IBS5); experiment: PfCDPK4 kinase inhibitors, biochemical, TCAMS library (AID 1159588; cut-off not given, nearly all actives have IC50 up to about 0.91 µM); conditions: recombinant PfCDPK4, Kinase-Glo ATP depletion luminescence
Chain of Calcium-dependent protein kinase 4 (Plasmodium falciparum (isolate 3D7)) (Q8IBS5 whole entry, looked up): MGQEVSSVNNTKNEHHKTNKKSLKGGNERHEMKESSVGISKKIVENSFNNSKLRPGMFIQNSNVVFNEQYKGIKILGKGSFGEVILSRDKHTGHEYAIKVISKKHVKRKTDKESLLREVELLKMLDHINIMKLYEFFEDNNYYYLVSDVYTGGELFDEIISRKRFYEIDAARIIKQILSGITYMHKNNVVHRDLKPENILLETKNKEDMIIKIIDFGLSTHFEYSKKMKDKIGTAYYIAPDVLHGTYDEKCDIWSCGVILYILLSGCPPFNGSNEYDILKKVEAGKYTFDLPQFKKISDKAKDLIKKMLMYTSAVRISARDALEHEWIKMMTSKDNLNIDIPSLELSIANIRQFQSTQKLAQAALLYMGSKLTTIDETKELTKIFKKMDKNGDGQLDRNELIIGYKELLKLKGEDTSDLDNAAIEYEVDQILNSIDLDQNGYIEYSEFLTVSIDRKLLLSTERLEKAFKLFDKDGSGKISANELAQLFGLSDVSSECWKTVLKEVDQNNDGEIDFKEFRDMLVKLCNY

For CCc1cn2c3c(cc(C(=O)N[C@@H](Cc4ccccc4)[C@H](O)CNCc4ccccc4)cc13)N(C)S(=O)(=O)CC2, the growth inhibition [1] was 99% (active), the inhibition [2] was 3% and the inhibition [3] was 1%. For the same compound, the growth inhibition [4] was 98% (active), the outcome [5] was “inactive” and the outcome [6] was “inactive”. For the same compound, the outcome [7] was “inactive” and the outcome [8] was “inactive”.

For Cc1cccc2[nH]c(-c3cccc(-c4cccc(NC(=O)c5cn(C)c(=O)n5C)c4)c3)nc12, the growth inhibition [1] was 80% (active), the inhibition [2] was 5% and the inhibition [3] was -5%. The growth inhibition [4] was 99% (active), the outcome [5] was “inactive” and the outcome [6] was “inactive”. For the same compound, the outcome [7] was “inactive” and the outcome [8] was “inactive”.

For O=C(/C=C/c1ccc(F)c(Br)c1)NCCCCCN1CCC(c2c[nH]c3ccccc23)CC1, the growth inhibition [1] was 10%, the inhibition [2] was 39% and the inhibition [3] was -7%. The growth inhibition [4] was 92% (active), the outcome [5] was “inactive” and the outcome [6] was “inactive”. The outcome [7] was “inactive” and the outcome [8] was “inactive”.

With Cc1cc(-c2cccc3c(C(=O)N4CCc5cc6nccc(N7CCCN(C)CC7)c6cc54)cccc23)cc(C)n1 the growth inhibition [1] was 100% (active), the inhibition [2] was 17% and the inhibition [3] was 6%. The growth inhibition [4] was 100% (active), the outcome [5] was “inactive” and the outcome [6] was “inactive”. The outcome [7] was “inactive” and the outcome [8] was “inactive”.

In the case of CC[C@H](NC(=O)c1c(CN2CCC(N3CCCCC3)CC2)c(-c2ccccc2)nc2c(Cl)c(O)ccc12)c1ccccc1, the growth inhibition [1] is reported as 66% (active), the inhibition [2] is reported as -1% and the inhibition [3] is reported as -3%. The growth inhibition [4] was 101% (active), the outcome [5] was “inactive” and the outcome [6] was “inactive”. The outcome [7] was “inactive” and the outcome [8] was “inactive”.

With CC(C)[C@@H](NC(=O)NC1CCC(CCN2[C@@H]3CC[C@H]2CC(OC(=O)C(CO)c2ccccc2)C3)CC1)C(O)(c1ccccc1)c1ccccc1 (stereo partly drawn) the growth inhibition [1] was 56% (active), the inhibition [2] was 19% and the inhibition [3] was 2%. The growth inhibition [4] was 96% (active), the outcome [5] was “inactive” and the outcome [6] was “inactive”. For the same compound, the outcome [7] was “inactive” and the outcome [8] was “inactive”.

In the case of COCCn1c(-c2cccc(Cl)c2)nn(-c2ccc([N+](=O)[O-])cc2C#N)c1=S, the growth inhibition [1] is reported as 100% (active), the inhibition [2] is reported as 7% and the inhibition [3] is reported as 0%. The growth inhibition [4] was 100% (active), the outcome [5] was “inactive” and the outcome [6] was “inactive”. The outcome [7] was “inactive” and the outcome [8] was “inactive”.

Work on Nc1cc(-c2cccc(Cl)c2)nn1-c1ccnc2cc(Cl)ccc12 yielded a growth inhibition [1] of 33%, an inhibition [2] of -3% and an inhibition [3] of -2%. The growth inhibition [4] was 99% (active), the outcome [5] was “inactive” and the outcome [6] was “inactive”. For the same compound, the outcome [7] was “inactive” and the outcome [8] was “inactive”.

With COc1cccc(CCc2c(CCNCCCCCCNCCc3ccccc3)ccc(OC)c2OC)c1 the growth inhibition [1] was 69% (active), the inhibition [2] was 100% (active) and the inhibition [3] was 6%. The growth inhibition [4] was 100% (active), the outcome [5] was “inactive” and the outcome [6] was “inactive”. The outcome [7] was “inactive” and the outcome [8] was “inactive”.

In the case of COc1ccc2nccc([C@@H](O)CN3CCC(NCCOc4ccc(F)cc4Cl)CC3)c2c1, the growth inhibition [1] is reported as 85% (active), the inhibition [2] is reported as 1% and the inhibition [3] is reported as 3%. For the same compound, the growth inhibition [4] was 99% (active), the outcome [5] was “inactive” and the outcome [6] was “inactive”. The outcome [7] was “inactive” and the outcome [8] was “inactive”.

With CCOc1cc(C)ccc1C1CCN(CCCCNC(=O)c2ccc(NC(=O)c3cc(Cl)cc(Cl)c3)cc2)CC1 the growth inhibition [1] was 78% (active), the inhibition [2] was 4% and the inhibition [3] was -5%. For the same compound, the growth inhibition [4] was 99% (active), the outcome [5] was “inactive” and the outcome [6] was “inactive”. The outcome [7] was “inactive” and the outcome [8] was “inactive”.

In the case of Cc1ccc(Oc2ccccc2NC(=O)CCc2nc3ccccc3c(=O)[nH]2)cc1, the growth inhibition [1] is reported as 99% (active), the inhibition [2] is reported as 3% and the inhibition [3] is reported as -3%. The growth inhibition [4] was 100% (active), the outcome [5] was “inactive” and the outcome [6] was “inactive”. The outcome [7] was “inactive” and the outcome [8] was “inactive”.

For CN1CCN(c2cccc(-c3nnc(-c4ccc(OCC(=O)NCc5cccc(C(F)(F)F)c5)c([N+](=O)[O-])c4)o3)c2)CC1, the growth inhibition [1] was 72% (active), the inhibition [2] was 25% and the inhibition [3] was 2%. For the same compound, the growth inhibition [4] was 90% (active), the outcome [5] was “inactive” and the outcome [6] was “inactive”. The outcome [7] was “inactive” and the outcome [8] was “inactive”.

Cc1noc(C)c1CN1Cc2ccccc2OC2(CCN(Cc3c[nH]c4cnccc34)CC2)C1 gave a growth inhibition [1] of 12%, an inhibition [2] of 19% and an inhibition [3] of -2%. The growth inhibition [4] was 89% (active), the outcome [5] was “inactive” and the outcome [6] was “inactive”. The outcome [7] was “inactive” and the outcome [8] was “inactive”.

Cc1c(N)ccc2[nH]c(-c3ccc(N)cc3)nc12 showed a growth inhibition [1] of 40%, an inhibition [2] of 0% and an inhibition [3] of 0%. For the same compound, the growth inhibition [4] was 97% (active), the outcome [5] was “inactive” and the outcome [6] was “inactive”. The outcome [7] was “inactive” and the outcome [8] was “inactive”.

With Cc1cc(NN=Cc2cccc([N+](=O)[O-])c2)c2ccc(F)cc2n1 the growth inhibition [1] was 98% (active), the inhibition [2] was -18% and the inhibition [3] was -8%. The growth inhibition [4] was 101% (active), the outcome [5] was “inactive” and the outcome [6] was “inactive”. The outcome [7] was “inactive” and the outcome [8] was “inactive”.

For O=C(O)c1cccc2c(-c3ccncc3)cccc12, the growth inhibition [1] was 1%, the inhibition [2] was 29% and the inhibition [3] was -1%. The growth inhibition [4] was 97% (active), the outcome [5] was “inactive” and the outcome [6] was “inactive”. The outcome [7] was “inactive” and the outcome [8] was “inactive”.

For CC(C)N1CCN(c2ccc(OCCCCN3CCN(c4cccc(Cl)c4Cl)CC3)cc2Cl)CC1, the growth inhibition [1] was 34%, the inhibition [2] was 63% (active) and the inhibition [3] was -1%. For the same compound, the growth inhibition [4] was 89% (active), the outcome [5] was “inactive” and the outcome [6] was “inactive”. The outcome [7] was “inactive” and the outcome [8] was “inactive”.

With CNc1ccc(CNCc2ccc(-c3ccc(-c4nc5c(C)cccc5[nH]4)cc3)cc2)cc1 the growth inhibition [1] was 92% (active), the inhibition [2] was 35% and the inhibition [3] was -8%. For the same compound, the growth inhibition [4] was 100% (active), the outcome [5] was “inactive” and the outcome [6] was “inactive”. The outcome [7] was “inactive” and the outcome [8] was “inactive”.

For c1cc2nc(CCc3nc4ccc(C5=N[C@H]6CCCC[C@H]6N5)cc4[nH]3)[nH]c2cc1C1=N[C@@H]2CCCC[C@@H]2N1, the growth inhibition [1] was 96% (active), the inhibition [2] was 3% and the inhibition [3] was -2%. For the same compound, the growth inhibition [4] was 93% (active), the outcome [5] was “inactive” and the outcome [6] was “inactive”. For the same compound, the outcome [7] was “inactive” and the outcome [8] was “inactive”.

In the case of O=C(Nc1cccc(CN2CCCN(Cc3cccc(O)c3)CC2)c1)c1ccc(Cl)c(Cl)c1, the growth inhibition [1] is reported as 79% (active), the inhibition [2] is reported as 25% and the inhibition [3] is reported as 2%. For the same compound, the growth inhibition [4] was 102% (active), the outcome [5] was “inactive” and the outcome [6] was “inactive”. The outcome [7] was “inactive” and the outcome [8] was “inactive”.

From PubChem BioAssay
